Measurements: PubChem BioAssay AID743282 (The Scripps Research Institute Molecular Screening Center, 2014)
Among all 2,000 compounds or so, about 170 (8.5%) were called active. The list is a sample of the results. Values without a mark were called inactive.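 How the source made its calls: active means average inhibition above the solvent-only control mean plus 3 SD (cut at about 6% in these data); inactive means the rest.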

Assay: BODIPY product fluorescence quenching artefacts – biochemical, QFRET, 535nm, artefact control for HGIII-sPLA2 inhibitor project, confirmation (AID 743282);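 further: 0% = DMSO with substrate plus product and 100% = DMSO with substrate alone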
Conditions: BODIPY FL product fluorescence interference, at 12.2 µM, hits give high values
Work on Cc1sc2nc(SCC(=O)c3ccc(O)c(O)c3)n(Cc3ccco3)c(=O)c2c1C yielded an inhibition of 0.57%. With N=C(N)SCc1cccc2ccccc12 the inhibition was -8.26%. Cc1c(Cl)cccc1NC(=S)NCc1ccc2c(c1)OCO2 gave an inhibition of 0.14%. Compound O=C(NN1C(=O)C2C3C=CC(C3)C2C1=O)c1ccco1 (stereo not given) has an inhibition of -5.42%. For O=C(NNc1ccccn1)c1ccc(Cl)nc1, the inhibition was 34% (active). For C=CCNc1scc(-c2ccccc2)[n+]1CC=C, the inhibition was -8.41%. For NC(Cc1ccccc1)c1csc(Nc2cc(Oc3ccccc3)ncn2)n1 (stereo not given), the inhibition was -10.4%. In the case of Nc1[nH]c(C(=O)c2ccccc2)c(-c2ccc(Br)cc2)c1C(=O)NC1CC1, the inhibition was -0.53%. In the case of Nc1ccc(Nc2ccccc2)cc1, the inhibition was 1.54%. For N#CC1(Nc2ccc(-c3ccc(Cl)cc3)cc2)CCCC1, the inhibition was 6.64% (active). In the case of COCCCNC(=O)CNC(=S)N(Cc1cc(OC)c(OC)c(OC)c1)C1CCCC1, the inhibition was -10.5%. With Cc1cc(-c2n[nH]c(=S)n2-c2ccc(C)c(C)c2)no1 the inhibition was 2.66%. In the case of CN(C)S(=O)(=O)c1cccc(NC(=S)N/N=C/C(=O)c2ccccc2)c1, the inhibition was 5.77%. S=C(NNC(=S)NC1CC2CCC1C2)NC1CC2C=CC1C2 (stereo not given) showed an inhibition of 3.69%. Compound COc1cc(NS(=O)(=O)c2ccc3ccccc3c2)c2ncccc2c1 has an inhibition of 5.89%. Compound Cn1cc(Cl)c(C(=O)NNC(=S)Nc2cccc(Cl)c2)n1 has an inhibition of 0.3%. Work on Cc1cccc(NC(=S)NCCN(C2CCCCC2)C2CCCC2)c1 yielded an inhibition of -19.9%. With O=C(OC12CC3CC(CC(C3)C1)C2)c1ccc(NCc2cc(O)ccc2O)cc1 the inhibition was 12.9% (active). Work on COCCn1c(SCC(=O)Nc2cc(OC)ccc2OC)nc2c(c1=O)SC(C)C2 (stereo not given) yielded an inhibition of -17.4%. Work on CCc1cccc(CC)c1NC(=S)NCc1ccc2[nH]c(C)cc2c1 yielded an inhibition of -0.12%. C/C(=N/NC(=O)c1cc(Cl)ccc1O)C12CC3CC(CC(C3)C1)C2 showed an inhibition of -3.29%. For COc1ccccc1OCCn1c(SCC(N)=O)nc2ccccc21, the inhibition was -8.97%. With CCN(Cc1ccccc1)C(=O)CN1C(=S)NC(C)(C)CC1C (stereo not given) the inhibition was -7.34%. In the case of Cc1cccc(C)c1NC(=O)CN1C(=O)C(C)Oc2ccccc21 (stereo not given), the inhibition was -4.96%. CCOc1ccc2[nH]c(=S)sc2c1 showed an inhibition of -2.18%. For CC(C(=O)Nc1ccccc1-c1ccccc1)N1CCOCC1 (stereo not given), the inhibition was -7.3%. With Cc1ccc(C2Nc3ccccc3C(=O)N2CCN2CCNC2=O)cc1 (stereo not given) the inhibition was -4.79%. With Cn1c2c(c(=O)n(C)c1=O)C1c3ccccc3OCC1C(C)(C)O2 (stereo not given) the inhibition was -3.5%. COc1ccccc1OCC(=O)OCn1c(SC)nnc(C)c1=O showed an inhibition of 0.95%. For O=C(NNC(=S)Nc1ccc(Br)cc1Cl)c1ccco1, the inhibition was 3.75%. With CC(=O)Oc1ccc2c(c1)C(=O)c1ccccc1C2=O the inhibition was -2.62%. Compound CC1=CC(C)(C)NC(=S)N1c1ccccc1 has an inhibition of -3.33%. In the case of NS(=O)(=O)c1ccc(CCNC(=O)NC2CCCCC2)cc1, the inhibition was -4.36%. CCCCn1c(=S)[nH]c2ccccc2c1=O showed an inhibition of -2.71%. In the case of c1ccc(C2=Nc3cccc4cccc(c34)N2)cc1, the inhibition was 11.4% (active). In the case of CCOc1ccc(Br)cc1CSC(=N)N, the inhibition was -9.39%. With CC(C)CC(=O)NC(=S)NNC(=O)c1cccc([N+](=O)[O-])c1 the inhibition was -0.46%. CC(=O)/C(=N\Nc1ccc(Cl)cc1Cl)Sc1cccc2cccnc12 gave an inhibition of -6.02%. With C=CCn1c(C23CC4CC(CC(C4)C2)C3)n[nH]c1=S the inhibition was -2.58%. Cc1cc(NCCc2c[nH]c3ccccc23)ccc1Oc1cccnc1 showed an inhibition of -3%. C/C(=N\NC(=O)CSc1nc2ccccc2c(=O)n1-c1ccccc1C)c1cccs1 gave an inhibition of -14.6%. With O=C(NNC(=S)NC1CC2CCC1C2)c1ccc(Cl)cc1 (stereo not given) the inhibition was 0.11%. COc1cc(OC)cc(C2=Cc3ccccc3C(CC(=O)c3ccco3)N2c2ccc(-c3cnc(OC)nc3)cc2)c1 (stereo not given) showed an inhibition of -14%. With O=C(NNC(=S)Nc1ccc(F)cc1)[C@H]1C[C@@H]1c1ccccc1 the inhibition was 1.83%. For CSC1=NN(c2ccccc2)CN(c2ccccc2)N1C, the inhibition was 4.75%. For CCNC(=S)Nc1ccc(OC(F)(F)F)cc1, the inhibition was 0.41%. Compound COc1ccc(Cl)cc1C(=O)NNC(=S)NC1CCCC1 has an inhibition of 3.94%. With CCCCCCCCCCOC(=O)C[N+](C)(C)CC1CCCCC1O (stereo not given) the inhibition was -19.3%. Work on COC(=O)C(C)n1cnc2c(nnn2-c2ccc(F)cc2)c1=O (stereo not given) yielded an inhibition of -6.41%. For CC(C)c1ccc(Nc2nnc(SCC(=O)c3nnc(-c4ccccc4)o3)s2)cc1, the inhibition was -8.04%. CCc1cc(-c2n[nH]c(=S)n2CC(C)C)cs1 gave an inhibition of -0.76%. Work on O=C(CSc1nc2ccccc2n1Cc1ccccc1)NNC(=S)Nc1ccccc1 yielded an inhibition of -3.82%. Cc1cccc(N2CCN(c3ccc(NC(=O)/C=C\C(=O)O)cc3)CC2)c1 showed an inhibition of 3.01%. With NC(c1csc(NC(=O)Nc2ccccc2Oc2ccccc2)n1)c1ccccc1Cl (stereo not given) the inhibition was 4.15%. In the case of Oc1ccc2ccccc2c1N=Nc1nccs1, the inhibition was 18.1% (active). For Cc1[nH]c(N)nc(=S)c1CCCNc1ccccc1, the inhibition was 0.28%. In the case of Cc1c(C(=O)N/N=C/c2ccccc2)[nH]c2c([N+](=O)[O-])cccc12, the inhibition was -10.6%. Work on Cc1nnc(Sc2nc3c(c(=O)[nH]c(=O)n3C)n2Cc2ccccc2)s1 yielded an inhibition of -6.93%. In the case of COc1ccc(NC(=O)C2C3C=CC(C3)C2C(=O)NCc2ccccn2)c(OC)c1 (stereo not given), the inhibition was -6.28%. CC(NC(=O)COC(=O)Cn1cc(C(F)(F)F)ccc1=O)c1ccccc1 (stereo not given) showed an inhibition of -1.38%. Cc1ccc(S(=O)(=O)N2CCOCC2)cc1C(=O)NC(=S)N(Cc1ccccc1)C(C)C gave an inhibition of -1.68%. Compound Cc1cccc(-n2cnc(C(=O)NNC(=S)Nc3ccccc3)c2)n1 has an inhibition of -2.38%. Compound S=c1[nH]nc(-c2ccco2)n1/N=C/c1ccccc1 has an inhibition of -0.08%. Work on C/C(=N\NC(=S)Nc1ccc(C)cc1)c1cc2ccccc2o1 yielded an inhibition of -2.09%. COc1ccnc(NC(=S)N2CCN(c3ncc(C(F)(F)F)cc3Cl)CC2)c1 showed an inhibition of -6.49%. With CCCCOc1ccc(CSC(=N)N)cc1[N+](=O)[O-] the inhibition was -15.6%. In the case of O=C(COc1ccc(S(=O)(=O)NCc2ccccc2)cc1)N1CCOCC1, the inhibition was -4.58%. In the case of O=C(NC(=S)Nc1ncccn1)c1ccccc1Br, the inhibition was -4.76%. With COc1ccc(C(N)c2csc(NC(=O)Nc3cccc(C(F)(F)F)c3)n2)cc1 (stereo not given) the inhibition was 5.13%. For Brc1ccccc1C1Nc2cccc3cccc(c23)N1, the inhibition was 16.4% (active). In the case of O=C(CCl)NNc1cccc(Cl)n1, the inhibition was 113% (active). With CC(C)(c1ccccc1)c1ccc(OCCN)cc1 the inhibition was -22.1%. Compound CC(Oc1ccc2ccccc2c1)C(=O)NNC(=S)NC(=O)c1ccco1 (stereo not given) has an inhibition of -3.72%. In the case of CSc1ccc(NC(=O)/C=C/C(=O)O)cc1, the inhibition was -8.22%. With CN(CC(=O)Nc1ccc(N2CCOCC2)cc1)CC(=O)Nc1ccccc1[N+](=O)[O-] the inhibition was -3.73%. Compound O=C(Nc1cccc(F)c1)c1cc(-c2ccco2)nc2ccccc12 has an inhibition of 4.81%. CN(C)c1ccc(NC(=O)NC2CCCCN(Cc3ccc(Cl)cc3)C2=O)cc1 (stereo not given) showed an inhibition of -5.22%. For Cc1ccc(-c2csc(NNC(=O)c3ccccc3)n2)cc1, the inhibition was 6.07% (active). Compound C#CCCCc1nc2ccccc2c(=O)n1N has an inhibition of -6.82%. Compound COc1ccc(C(=O)NC(=S)NNC(=O)c2c(-c3ccccc3)noc2C)cc1 has an inhibition of -3.7%. In the case of CCOc1ccc(/C=N/NC(N)=S)cc1, the inhibition was -2.77%. In the case of O=C(NNC(=S)NC1CCCCC1)c1ccccc1Cl, the inhibition was -4.68%. For COc1cc(/C=N/n2c(C)n[nH]c2=S)ccc1OCc1ccccc1, the inhibition was -3.5%. In the case of CC[C@]1(O)C[C@@H]2CN(CCc3c([nH]c4ccccc34)[C@@](C(=O)OC)(c3cc4c(cc3OC)N(C)[C@H]3[C@@](O)(C(=O)OC)[C@H](OC(C)=O)[C@]5(CC)C=CCN6CC[C@]43[C@@H]65)C2)C1, the inhibition was -25%. CC(C)c1cc(C(=O)N/N=C/c2ccoc2)c(O)c(C(C)C)c1 gave an inhibition of 4.05%. In the case of CCN(CC(=O)NC1CCS(=O)(=O)C1)S(=O)(=O)c1ccccc1 (stereo not given), the inhibition was -0.3%. For Cc1ccc2sc(NNC(=O)c3ccc4c(c3)OCCO4)nc2c1C, the inhibition was 3.21%. Compound COc1ccc(C(=O)Nc2sc(C)c(C)c2CN2CCOCC2)cc1 has an inhibition of -13.2%. Compound C/C(=N\Nc1ccc(Cl)nn1)c1ccccc1O has an inhibition of 1.8%. COc1cccc(NC(C)=[N+](C)CCNS(=O)(=O)c2ccc(Cl)cc2)c1 showed an inhibition of -14.7%. In the case of Nc1ccc2c(c1)C(O)c1ccc(Cl)cc1-2 (stereo not given), the inhibition was 7% (active). With CCCCn1c(N)c(N(CCOC)C(=O)COc2c(C)cccc2C)c(=O)[nH]c1=O the inhibition was -7.38%. In the case of CC(C)=CCCC1(C)C=Cc2c(ccc3c2[nH]c2cc(O)c(C)cc23)O1 (stereo not given), the inhibition was 8.94% (active). CC(C)(C)c1cc2cccnc2n1Cc1cccc(F)c1 showed an inhibition of -9.11%. CCOC12CC(C)(C)CC(C)(CC3=C1C(=O)CC(C)(C)C3)C2 (stereo not given) gave an inhibition of -12.7%. In the case of CC(=O)c1nnn(-c2ccc(Cl)cc2C#N)c1C, the inhibition was -6.79%. In the case of Cc1c(NC(=S)NCc2ccc(F)cc2)cccc1[N+](=O)[O-], the inhibition was -0.65%. Cc1ccccc1NC(=O)C1CCN(c2ncccn2)CC1 showed an inhibition of -0.85%. With NC[C@H](Cc1ccccc1)NCCc1cc(C(F)(F)F)cc(C(F)(F)F)c1 the inhibition was -15.8%. COc1ccc2c(c1)c(=Cc1ccc(N(C)C)cc1)c1cc(-c3ccccc3)[n+](C)n12 showed an inhibition of -26.7%. In the case of O=C1C(=O)N(Cc2ccc(-c3ccsc3)cc2)c2ccc(OC(F)(F)F)cc21, the inhibition was 4.49%. For Cc1cc(-n2nc(C)cc2C)n2ncc(-c3ccccc3)c2n1, the inhibition was -10.6%. Cc1ccc(NC(=S)NNC(=O)CSc2nnc(SCc3ccccc3Cl)s2)cc1 gave an inhibition of 0.65%. For Cc1ccc(C2CC(c3cccc(C)c3)n3nc(N)nc3N2)cc1 (stereo not given), the inhibition was -10.8%. For COc1ccc(C(=O)NNC(=S)NC(=O)c2ccccc2)cc1, the inhibition was -1.93%. With CC(=O)NC(c1cccs1)c1cc(Br)c2cccnc2c1O (stereo not given) the inhibition was 1.21%. Work on CCOC(=O)NC(=O)/C(C#N)=C\c1ccccc1 yielded an inhibition of -4.97%. In the case of CCOC(=O)C1(Cc2cccc(OC)c2)CCCN(C(=O)CCSC)C1 (stereo not given), the inhibition was -20.8%. Work on O=C(N/N=C/c1cc(Cl)cc([N+](=O)[O-])c1O)C(O)(c1ccccc1)c1ccccc1 yielded an inhibition of 5.59%. Compound O=C(/C=C/c1c(Cl)cccc1Cl)NCc1ccccc1 has an inhibition of -0.31%.
